Where “and” joins values, the source holds several entries; their conditions need not be identical. Equal entries are not always repeated. Records with an inconclusive call do not appear. Entries that show only a call come without a potency. Some structures have more than one record in an assay (separate samples or runs), and their calls can disagree. Calls of active or inactive are those of the source. Calls follow the shape of the dose curve; as a rule, active = well fitted curve in the direction sought with a large enough effect in the repeat runs; inconclusive = weak or mixed curves; inactive = no such curve, though single readings can be large; an effect the other way counts as inactive or inconclusive.
How the values were obtained:
[1] = A CellTox Green Cytotoxicity Assay to monitor cytotoxicity in HepG2 cells - 0 hour (AID 1224882); also: nearly all actives have a fitted effect of over 35% in size; also: potency is read from the fitted curve at half-maximal effect
Summary of the method: (§1)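 Real-time, homogeneous cytotoxicity readout: dead-cell DNA staining by CellTox Green in HepG2 monolayers, fluorescence measured at timed intervals up to 40 h of continuous compound exposure.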

[2] = A CellTox Green Cytotoxicity Assay to monitor cytotoxicity in HepG2 cells - 32 hour (AID 1224883); also: nearly all actives have a fitted effect of over 50% in size; also: potency is read from the fitted curve at half-maximal effect
Summary of the method: as §1

[3] = A CellTox Green Cytotoxicity Assay to monitor cytotoxicity in HEK293 cells - 8 hour (AID 1224884); also: nearly all actives have a fitted effect of over 35% in size; also: potency is read from the fitted curve at half-maximal effect
Summary of the method: (§2)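 Cytotoxicity was tracked continuously in HEK293 cells by a DNA-binding dye excluded from viable cells. Compounds were transferred in DMSO 5 h after seeding; fluorescence was recorded at intervals up to 40 h.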

[4] = qHTS RealTime-Glo MT Cell Viability Assay in HEK293 cells - 24 hour (AID 1224886); also: nearly all actives have a fitted effect of over 50% in size; also: potency is read from the fitted curve at half-maximal effect
Summary of the method: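 Assay medium contained NanoLuc luciferase plus cell-permeant prosubstrate, added with HEK293 cells at 600 cells/well. After 5 h at 37 C/5% CO2 compounds were added; plates stayed at 37 C for 40 h with serial luminescence reads.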

[5] = qHTS RealTime-Glo MT Cell Viability Assay in HEK293 cells - 8 hour (AID 1224887); also: nearly all actives have a fitted effect of over 50% in size; also: potency is read from the fitted curve at half-maximal effect
Summary of the method: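 Nonlytic bioluminescent viability monitoring. HEK293 at 600 cells/well with reagent; 5 h settle; compound transfer by pintool; plates held at 37 C and read at set time points.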

[6] = A CellTox Green Cytotoxicity Assay to monitor cytotoxicity in HEK293 cells - 16 hour (AID 1224888); also: nearly all actives have a fitted effect of over 35% in size
Summary of the method: as §2

[7] = qHTS RealTime-Glo MT Cell Viability Assay in HepG2 cells - 0 hour (AID 1224889); also: nearly all actives have a fitted effect of over 50% in size; also: potency is read from the fitted curve at half-maximal effect
Summary of the method: (§3)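 qHTS, HepG2, 600 cells/well, RealTime-Glo (NanoLuc + prosubstrate) added with cells; 5 h preincubation; DMSO compound addition; 37 C; luminescence at 0/8/16/24/32/40 h.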

[8] = A CellTox Green Cytotoxicity Assay to monitor cytotoxicity in HepG2 cells - 8 hour (AID 1224890); also: nearly all actives have a fitted effect of over 45% in size; also: potency is read from the fitted curve at half-maximal effect
Summary of the method: as §1

[9] = qHTS assay to identify small molecule antagonists of the estrogen receptor alpha (ER-alpha) signaling pathway using the BG1 cell line in the presence of 0.1 nM 17-beta-estradiol - cell viability counter screen (AID 1259241); also: nearly all actives have a fitted effect of over 40% in size; also: potency is read from the fitted curve at half-maximal effect
Summary of the method: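 VM7Luc4E2 cells (endogenous ER-alpha, 4×ERE-luciferase), hormone-starved 5 days in charcoal-stripped FBS, were treated with compounds plus 0.1 nM 17beta-estradiol for 22 hr at 37C; viability read in same wells as CellTiter-Fluor live-cell protease fluorescence.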

[10] = qHTS RealTime-Glo MT Cell Viability Assay in HepG2 cells - 16 hour (AID 1224885); also: nearly all actives have a fitted effect of over 50% in size
Summary of the method: as §3

| Compound | Potency [1] | Potency [2] | Potency [3] | Potency [4] | Potency [5] | Potency [6] | Potency [7] | Potency [8] | Potency [9] | Potency [10] |
| --- | --- | --- | --- | --- | --- | --- | --- | --- | --- | --- |
| CCCCCC1C(=O)CCC1CC(=O)OC (stereo not drawn) | inactive | inactive | inactive | inactive | inactive | inactive | inactive | inactive | inactive |  |
| Cc1ccc(C(C)(C)C)cc1 | inactive | inactive | inactive | inactive |  | inactive | inactive | inactive | inactive |  |
| CCCN1C=CN(C)C1 | inactive | inactive | inactive | inactive |  | inactive | inactive | inactive | inactive |  |
| CC(C)(Oc1ccc(Cl)cc1)C(=O)O | inactive | inactive | inactive | inactive | inactive | inactive | inactive | inactive | inactive |  |
| C=C1C[C@H]2[C@@H]3C=C(C)C4=CC(=O)CC[C@]4(C)[C@H]3CC[C@]2(C)[C@@]1(OC(C)=O)C(C)=O | inactive | inactive | inactive |  | inactive | inactive | 1.41 µM (active) and 6.01 µM (active) | inactive | inactive |  |
| CCC/C=C/C=O | inactive | inactive | inactive |  | inactive | inactive | inactive | inactive | inactive |  |
| Nc1ccc2c(O)cc(S(=O)(=O)O)cc2c1 | inactive | inactive | inactive |  |  | inactive | inactive | inactive | 61.1 µM (active) |  |
| CC1(C)NC(=O)N(c2ccc([N+](=O)[O-])c(C(F)(F)F)c2)C1=O | inactive | inactive | inactive | 24.5 µM (active) and inactive |  | inactive | inactive | inactive | inactive |  |
| C/C=C/C(=O)N(CC)c1ccccc1C | inactive | inactive | inactive |  |  | inactive | inactive | inactive | inactive |  |
| CC/C(=C(/CC)c1ccc(O)cc1)c1ccc(O)cc1 | inactive | inactive | inactive |  | 15.4 µM (active) | inactive | inactive | inactive | inactive |  |
| Oc1ccc(C(c2ccc(O)cc2)C(Cl)(Cl)Cl)cc1 | inactive | inactive | inactive |  | inactive | inactive | inactive | inactive | inactive |  |
| [O-]/[N+](=N\O)c1ccccc1 | inactive | inactive | inactive | inactive |  | inactive | inactive | inactive | inactive |  |
| Cc1ccc(S(=O)(=O)NCl)cc1 | inactive | inactive | inactive | inactive | inactive | inactive | inactive | inactive | inactive |  |
| C=C[C@H]1CN2CC[C@H]1C[C@@H]2[C@@H](O)c1ccnc2ccc(OC)cc12 | inactive | inactive | inactive | 48.2 µM (active) |  | inactive | inactive | inactive | inactive |  |
| CN1CCOCC1 | inactive | inactive | inactive | inactive | inactive | inactive | inactive | inactive | inactive |  |
| Nc1ccc(N)c(Cl)c1 | inactive and 38.9 µM (active) | inactive and 43.6 µM (active) | inactive and 27.5 µM (active) | inactive | 21.8 µM (active) and 43.6 µM (active) |  | inactive | inactive and 38.9 µM (active) | inactive |  |
| Cc1ccc(C)c(O)c1 | inactive | inactive | inactive | inactive |  | inactive | inactive | inactive | inactive |  |
| [Na+] |  |  |  |  |  |  |  | inactive |  |  |
| CC(C)[C@@H]1CC[C@@H](C)CC1=O | inactive | inactive | inactive | inactive | inactive | inactive | inactive | inactive | inactive |  |
| COc1ccc(-c2coc3cc(O)cc(O)c3c2=O)cc1 | inactive |  | inactive | 44 µM (active) |  | inactive | inactive | inactive | inactive | inactive |
| C[C@]12CC[C@@H]3c4ccc(O)cc4CC[C@H]3[C@@H]1CC[C@H]2O | inactive | 11.2 µM (active) and 34.7 µM (active) | inactive | 5.59 µM (active) and 13.8 µM (active) |  | inactive | inactive | inactive | inactive |  |
| CCCCCCOCCOCCO | inactive | inactive | inactive | inactive | inactive | inactive | inactive | inactive | inactive |  |
